High-throughput results deposited in PubChem BioAssay by several laboratories.
Mdm2-MdmX inh: inhibitors of human Mdm2/MdmX interaction. 330,000 tested, 3% active. inhibition, % at 8 µM. AID 485346. O15151+Q00987. SaOS-2 split-luciferase Mdm2/MdmX complementation, luminescence;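 active = inhibition of at least 50% at 8 µM in the primary screen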
Target sequence (O15151 whole entry, looked up): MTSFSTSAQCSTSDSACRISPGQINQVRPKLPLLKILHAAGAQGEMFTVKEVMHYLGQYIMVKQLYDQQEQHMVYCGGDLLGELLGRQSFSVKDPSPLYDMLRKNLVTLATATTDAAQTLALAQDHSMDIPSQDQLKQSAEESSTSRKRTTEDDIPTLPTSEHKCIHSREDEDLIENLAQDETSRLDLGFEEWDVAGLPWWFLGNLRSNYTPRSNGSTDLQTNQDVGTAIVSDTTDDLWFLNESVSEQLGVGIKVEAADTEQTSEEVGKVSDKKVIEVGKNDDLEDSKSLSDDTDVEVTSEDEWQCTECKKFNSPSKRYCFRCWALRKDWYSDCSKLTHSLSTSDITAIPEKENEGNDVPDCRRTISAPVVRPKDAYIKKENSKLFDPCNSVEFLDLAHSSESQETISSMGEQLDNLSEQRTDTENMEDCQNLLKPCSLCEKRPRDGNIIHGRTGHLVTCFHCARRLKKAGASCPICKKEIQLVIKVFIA
Target sequence (Q00987 whole entry, looked up): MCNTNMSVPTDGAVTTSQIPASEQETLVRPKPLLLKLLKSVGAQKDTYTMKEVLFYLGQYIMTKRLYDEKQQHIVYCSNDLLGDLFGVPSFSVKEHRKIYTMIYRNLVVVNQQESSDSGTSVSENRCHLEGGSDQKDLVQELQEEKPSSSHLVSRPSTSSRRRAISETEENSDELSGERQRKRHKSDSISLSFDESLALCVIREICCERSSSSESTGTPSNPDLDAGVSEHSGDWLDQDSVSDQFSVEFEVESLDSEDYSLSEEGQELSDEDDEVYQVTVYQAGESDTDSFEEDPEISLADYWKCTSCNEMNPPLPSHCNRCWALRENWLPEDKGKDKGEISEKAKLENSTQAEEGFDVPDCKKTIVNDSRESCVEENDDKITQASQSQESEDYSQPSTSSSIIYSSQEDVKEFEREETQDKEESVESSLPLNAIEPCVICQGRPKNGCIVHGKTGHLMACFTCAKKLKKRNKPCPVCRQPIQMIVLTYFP
MPTP block: permeability transition pore inhibition. isolated mouse mitochondria, Ca2+ swelling absorbance, 30 min. inhibition, % at 10 µM. 360,000 tested, 1.4% active;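 active = inhibition of 50% or more, scaled per plate between neutral and stimulator controls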
Beta cell apopt: blocks beta cell apoptosis | INS-1E cytokine-induced death, ATP luminescence, 48 h; percent of positive-control rescue, neutral wells zero | protection from apoptosis, % (test concentration not listed) | 300,000 tested, 0.8% active | AID 435005;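 active = Every replicate reaches about 75%, or at least half do and their mean reaches it too, limit read from the data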;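 also: higher means more ATP so stronger rescue from cytokine killing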
CSC inhib: cancer stem cell inhibition; cancer stem cell-like cells viability, luminescence; inhibition, % at 7.5 µM; 300,000 tested, 1.1% active; AID 2717; in the data active = inhibition above about 75%; tested in HMLE shEcad cells
Calb FLC: C. albicans growth modulation with fluconazole; growth inhibition, % (test concentration not listed); C. albicans CaCi-2 (fluconazole-resistant clinical isolate) + fluconazole, Alamar Blue growth, 48 h; AID 1979; 300,000 tested, 0.57% active;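 active = growth inhibition above about 58% in most replicates, limit read from the data, passing the limit was not always enough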;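 also: all wells also contain fluconazole at 8 µg/ml as a sub-toxic cotreatment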
Of the large screens only hits and unclear results are named; the others gave an inactive call. Only some compounds are listed: those with a hit (about 4.8% of all), similar ones and a draw of the others.

O=C1NC2(CCC3(CC2)OCCO3)NN1c1ccc(Cl)cc1	Calb FLC 105.6
Cc1cccc(-c2oc3ccccc3c2C#CCCO)c1	CSC inhib 89
Fc1ccccc1COc1cccc(/C=N/n2cnnc2)c1	none
Fc1ccc(NC(=S)N2CCN(c3ccccn3)CC2)cc1Cl	none
COC(=O)/C(=C\c1ccc([N+](=O)[O-])o1)NC(=O)c1ccccc1	Calb FLC 102
O=C(CSc1ncnc2nc[nH]c12)c1ccc(Cl)cc1	CSC inhib 102.1
CC(=O)c1c(C)[nH]c(C(=O)COC(=O)c2ccc(C)s2)c1C	none (no result: Calb FLC)
CC1(C)C(O)=C(c2nc3ccccc3[nH]2)C(=N)N1c1ccccc1	Calb FLC 99.8
Cc1cccc(-c2oc3ccccc3c2C#CCCCCO)c1	CSC inhib 101
COc1ccc(-c2nc3ccccc3n(CC(C)C)c2=O)cc1	none (no result: Mdm2-MdmX inh, Beta cell apopt, CSC inhib, Calb FLC)
Cc1ccc(-n2nnnc2Sc2ccc(S(=O)(=O)NCCN(C)C)cc2[N+](=O)[O-])cc1	CSC inhib 99 (no result: Mdm2-MdmX inh)
Cn1c(=O)c2[nH]c(N3CCN(c4cccc(O)c4)CC3)nc2n(C)c1=O	none
C=C(C(=O)c1ccccc1)C(C)C(=C)C(=O)c1ccccc1	Beta cell apopt 117.5, CSC inhib 81.9 (no result: Mdm2-MdmX inh)
COCCCn1c(SCc2cccc(C(F)(F)F)c2)nc2cc(OC)c(OC)cc2c1=N	CSC inhib 83
C#CCOCCOCCOCCNc1nc(N2CCN(C(=O)[C@H](CCCN=C(N)N)n3cc(C(N)[C@@H](C)CC)nn3)CC2)nc(N2CCN(C(=O)[C@H](CCC(=O)O)n3cc([C@@H](N)CCCCN)nn3)CC2)n1 (stereo partly specified)	none (no result: Calb FLC)
CC1CCCN(CCCNC(=O)c2cc3c(Cl)nc4ccccc4c3s2)C1 (stereo unspecified)	CSC inhib 85.5
CSC12CCCN(CCC(C(C)(C)C)C1)C2=O (stereo unspecified)	none (no result: Mdm2-MdmX inh, Beta cell apopt, CSC inhib, Calb FLC)
CCN(CC)CCNC(=O)C(=O)NCC1OCCN1S(=O)(=O)c1cccs1 (stereo unspecified)	none
CCCCNC(=O)/C(=C\c1ccc([N+](=O)[O-])o1)NC(=O)c1ccccc1	Calb FLC 100
COc1ccc(CCNC(=O)c2ccc3c(c2)OCCO3)cc1	none
Cc1ccc(NC(=O)CC2NCCNC2=O)cc1Cl (stereo unspecified)	Calb FLC 119.7
CSc1nc2sc3c(c2c(=O)n1CC(C)C)CC(C)(C)OC3	CSC inhib 75.2
CCOC(=O)C1=CCN(S(=O)(=O)c2ccc(C)cc2)C1c1ccc(CC)cc1 (stereo unspecified)	none (no result: Mdm2-MdmX inh, Beta cell apopt, CSC inhib, Calb FLC)
Cc1cccc(C(=O)NC(NC(=S)Nc2ccc(S(N)(=O)=O)cc2)C(Cl)(Cl)Cl)c1 (stereo unspecified)	none (no result: Beta cell apopt, CSC inhib)
Cc1nc(C(=O)NNC(=O)c2ccc(C(F)(F)F)cc2)cs1	none
CN(C1=C(NC(=O)c2ccc(Cl)cc2)C(=O)c2ccccc2C1=O)c1ccccc1	Beta cell apopt 93
FC(F)(F)c1cc(-c2ccccc2)nc(N2CCCCCC2)n1	none
CC(=O)c1cccc(OCc2cc(C(=O)NCCC3=CCCCC3)no2)c1	none
c1cc(-c2noc(CC3CCCCC3)n2)ccn1	Beta cell apopt 79 (no result: Calb FLC)
O=C(NCc1ccccc1)c1nc(-c2c(F)cccc2F)oc1-c1ccccc1	none (no result: Mdm2-MdmX inh, Beta cell apopt, CSC inhib, Calb FLC)
CC(=O)Nc1ccc(OCC(O)Cn2c3ccccc3c3ccccc32)c(C)c1 (stereo unspecified)	CSC inhib 77.6
CCCCNC(=S)NCc1ccc2[nH]c3c(c2c1)CCCC3	none
COc1cccc(/C=N/Nc2ccnc(=O)[nH]2)c1O	Beta cell apopt 93
O=C(O)c1ccc(/C=C2\SC(=S)N(Nc3ccccc3)C2=O)cc1	Beta cell apopt 91.4
COc1cc(C=c2c3ccccc3n3c2cc(-c2ccccc2)[n+]3C)cc(OC)c1OC	none (no result: Mdm2-MdmX inh, Beta cell apopt, CSC inhib, Calb FLC)
CN1CCN(C(=S)c2cn(Cc3ccc(F)cc3)c3ccccc23)CC1	Calb FLC 121
COc1ccc(CC(=O)Nc2cccc(-c3nnc(-c4ccccc4)o3)c2)cc1OC	none (no result: Mdm2-MdmX inh, Beta cell apopt, CSC inhib)
COc1cc(C(=O)N2Cc3cc4ccccc4nc3C2C)cc(OC)c1OC (stereo unspecified)	none (no result: Mdm2-MdmX inh, Beta cell apopt, CSC inhib, Calb FLC)
O=C(CC(Cc1ccccc1)C(=O)O)Nc1cccc(C(F)(F)F)c1 (stereo unspecified)	none
O=C(N/N=C/C1CC=CCC1)c1ccccc1O (stereo unspecified)	none
Nc1nnc(CC(=O)N/N=C/c2cccc([N+](=O)[O-])c2)s1	none
